{"source": "PubChem BioAssay AID1445", "about": "(SRMLSC, 2008)", "note": "Among all 220,000 compounds or so, about 910 (0.41%) were called active. The sample as a whole holds a higher share of actives than the screen did. Results with a measured potency or affinity are listed apart. A number with no mark means an inactive call.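 Rule for the calls: active = primary inhibition above the hit cutoff, then over 50% inhibition at one or more dose response concentrations (cut at about 23% in these data, passing the limit was not always enough); inconclusive = conflicting primary data, or primary hits not chosen for dose response; inactive = low primary inhibition, or under 50% at every dose.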"}
{"biological_target": "Aminopeptidase N (Plasmodium falciparum (isolate 3D7)) (UniProt O96935)", "sequence (O96935 whole entry, looked up)": "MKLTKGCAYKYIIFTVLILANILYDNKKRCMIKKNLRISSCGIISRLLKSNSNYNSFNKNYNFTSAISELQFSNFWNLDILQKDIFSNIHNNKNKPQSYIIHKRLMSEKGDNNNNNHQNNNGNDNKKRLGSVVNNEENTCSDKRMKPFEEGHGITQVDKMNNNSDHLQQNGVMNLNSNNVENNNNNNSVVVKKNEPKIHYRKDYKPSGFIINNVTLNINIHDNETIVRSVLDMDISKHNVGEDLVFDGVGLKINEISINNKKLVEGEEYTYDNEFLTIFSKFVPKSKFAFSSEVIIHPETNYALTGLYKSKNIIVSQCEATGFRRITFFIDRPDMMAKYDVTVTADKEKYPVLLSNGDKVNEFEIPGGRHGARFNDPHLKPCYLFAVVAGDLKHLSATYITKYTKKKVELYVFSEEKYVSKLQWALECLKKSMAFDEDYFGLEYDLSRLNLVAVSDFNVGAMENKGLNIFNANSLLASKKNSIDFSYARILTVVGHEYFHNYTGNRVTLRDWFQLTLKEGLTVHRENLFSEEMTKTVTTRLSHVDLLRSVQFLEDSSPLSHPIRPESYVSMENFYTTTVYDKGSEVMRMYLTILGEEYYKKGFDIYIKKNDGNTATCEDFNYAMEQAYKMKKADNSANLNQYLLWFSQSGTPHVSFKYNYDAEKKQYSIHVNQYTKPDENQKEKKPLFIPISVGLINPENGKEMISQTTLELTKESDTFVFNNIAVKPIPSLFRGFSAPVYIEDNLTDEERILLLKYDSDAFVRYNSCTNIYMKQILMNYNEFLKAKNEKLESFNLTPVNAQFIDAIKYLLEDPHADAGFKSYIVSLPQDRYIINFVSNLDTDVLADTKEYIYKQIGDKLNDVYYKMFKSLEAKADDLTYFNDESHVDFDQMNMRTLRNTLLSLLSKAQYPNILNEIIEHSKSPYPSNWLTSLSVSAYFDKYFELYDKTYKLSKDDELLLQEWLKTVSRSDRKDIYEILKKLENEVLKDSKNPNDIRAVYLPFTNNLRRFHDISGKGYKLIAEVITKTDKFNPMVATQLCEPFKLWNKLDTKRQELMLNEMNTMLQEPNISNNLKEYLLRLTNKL", "assay": "P. falciparum M1AAP inhibitors, biochemical, fluorogenic H-Leu-NHMec substrate, 1536-well (AID 1445);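 note: plate controls were DMSO full reaction for no effect and no enzyme background for full effect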", "conditions": "recombinant M1AAP, H-Leu-NHMec fluorogenic kinetic assay; at 30 µM, stronger effect = higher value unless noted"}
{"smiles": "CCCn1c(SC2C(=O)CC(C)(C)CC2=O)nc2c1c(=O)n(C)c(=O)n2C", "inhibition": "-3.71%"}
{"smiles": "Cc1ccc(C(=O)Nc2nc3nc(-c4ccccc4)cc(=O)n3[nH]2)cc1", "inhibition": "25.9% (active)"}
{"smiles": "O=C(N/N=C\\c1ccc[nH]1)C1COc2ccccc2O1", "note": "(configuration not stated)", "inhibition": "9.36%"}
{"smiles": "CCc1ccc(NC(=O)COc2ccc(/C=C(/C#N)c3nc4ccccc4[nH]3)cc2OC)cc1", "inhibition": "11%"}
{"smiles": "Cc1nc2ccc(Cl)cc2c(-c2ccccc2Cl)c1CC(=O)O", "inhibition": "-0.5%"}
{"smiles": "Cc1ccc(S(=O)(=O)c2nc(NN(C)C)sc2Cl)cc1", "inhibition": "2.25%"}
{"smiles": "C=CCSC1=N/C(=C\\c2cc(OCC)c(OC(C)=O)c([N+](=O)[O-])c2)C(=O)S1", "inhibition": "10.7%"}
{"smiles": "C=CCn1c(=O)c2ccccc2n2c(SCc3nnc(-c4ccccc4Br)o3)nnc12", "inhibition": "2.98%"}
{"smiles": "C/C(=N\\NC(=S)NC1CCCCC1)c1ccc(O)cc1", "inhibition": "-1.69%"}
{"smiles": "CC(=O)N1N=C(c2c(-c3ccccc3)c3cc(C)ccc3[nH]c2=O)CC1c1ccco1", "note": "(configuration not stated)", "inhibition": "20%"}
{"smiles": "S=c1nc(-c2csc3c2CCCC3)[nH][nH]1", "inhibition": "-7.04%"}
{"smiles": "Cc1cc2nc3c(nc2cc1C)C(O)=C3O", "inhibition": "20.8%"}
{"smiles": "O=C(NNC(=O)c1ccccc1Br)c1ccccc1Cl", "inhibition": "5.77%"}
{"smiles": "CCOC(=O)c1ccc(C(=O)OCC)nc1", "inhibition": "-0.25%"}
{"smiles": "COc1cccc(OC)c1C(=O)Nn1c(-c2cccs2)nc2ccccc2c1=O", "inhibition": "1.67%"}
{"smiles": "COc1cccc(C2c3[nH]c4ccccc4c3CCN2Cc2cccn2-c2ncccn2)c1", "note": "(configuration not stated)", "inhibition": "1.34%"}
{"smiles": "C=CCOc1ccc(/C=C2\\SC(=S)N(N3CCOCC3)C2=O)cc1", "inhibition": "-2.77%"}
{"smiles": "CN(C)CCCNc1oc(-c2ccccc2)nc1C#N", "inhibition": "5.83%"}
{"smiles": "Cc1ccc2c(c1)NCCO2", "inhibition": "9.62%"}
{"smiles": "COc1cccc(C(=O)OCC(=O)c2c[nH]c3ccccc23)c1O", "inhibition": "6.87%"}
{"smiles": "CCn1c(SCC(=O)NCCc2ccccc2)nnc1-c1cccs1", "inhibition": "8.15%"}
{"smiles": "CCOc1cc(CNc2ccc(O)cc2)cc(Br)c1OCc1ccccc1F", "inhibition": "25.5% (active)"}
{"smiles": "CC1Cc2cc(/C(O)=C3\\C(=O)C(=O)N(CCN(C)C)C3c3ccccc3F)ccc2O1", "note": "(configuration not stated)", "inhibition": "-2.37%"}
{"smiles": "COc1cccc(OC)c1OCCCOc1ccc(C)cc1Br", "inhibition": "3.98%"}
{"smiles": "CCC1=NN2C(=N)/C(=C\\c3cccn3-c3ccc(Br)cc3)C(=O)N=C2S1", "inhibition": "4.13%"}
{"smiles": "COc1ccc(CN(C)CC(=O)Nc2ccccc2-c2ccccc2)c(OC)c1", "inhibition": "6.36%"}
{"smiles": "CCNc1c([N+](=O)[O-])c(=O)oc2ccccc12", "inhibition": "7.91%"}
{"smiles": "Cc1cc(C(=O)OCn2nnc3ccccc3c2=O)c(C)n1-c1ccccc1", "inhibition": "0.48%"}
{"smiles": "CC(=NCc1cccnc1)C1=C(O)c2ccccc2C1=O", "inhibition": "4.58%"}
{"smiles": "CCOC(=O)c1c(C)oc2ccc(NS(=O)(=O)c3ccc(C(=O)O)cc3)cc12", "inhibition": "10.2%"}
{"smiles": "CC(=O)c1ccc(-c2ccc(/C=C(/Sc3n[nH]c(C)n3)C(=O)O)o2)cc1", "inhibition": "5.19%"}
{"smiles": "C=CCn1c(SCC(=O)C23CC4CC(CC(C4)C2)C3)nc(O)cc1=O", "inhibition": "5.12%"}
{"smiles": "Cn1c(Cn2nnc(-c3ccccc3)n2)nnc1SCc1ccccc1Cl", "inhibition": "0.85%"}
{"smiles": "O=C(O)c1cccc(S(=O)(=O)Nc2ccc(O)c(Sc3nc4ccccc4s3)c2)c1", "inhibition": "22.2%"}
{"smiles": "C/C=C\\C(=O)Nc1cccc(C2=NOC3(C2)C[C@@H](C(N)=O)N(C(=O)c2ccccc2)C3)c1", "note": "(some centres not stated)", "inhibition": "7.63%"}
{"smiles": "CCOC(=O)c1c(NC(=O)c2ccc(-n3cnnn3)cc2)sc2c1CCCC2", "inhibition": "3.69%"}
{"smiles": "Cc1ccc(C2=NNC(=O)C(c3c[nH]c4ccccc34)C2)cc1", "note": "(configuration not stated)", "inhibition": "1.55%"}
{"smiles": "C/C(CC(=O)Nc1ccccc1C)=N\\NC(=O)Cc1csc(N)n1", "inhibition": "5.41%"}
{"smiles": "O=c1[nH]c(N2CCOCC2)nc2c1CCCC2", "inhibition": "15.6%"}
{"smiles": "COC(=O)CN1C(c2ccc(Cl)cc2)=Nc2ccc(Cl)cc2C1c1ccccc1", "note": "(configuration not stated)", "inhibition": "8.62%"}
{"smiles": "O=C(O)c1ccccc1Nc1ccc(OC(F)F)cc1", "inhibition": "2.47%"}
{"smiles": "Cc1cc2cc(CN(Cc3ccco3)S(=O)(=O)c3c(C)ccc4nsnc34)c(=O)[nH]c2cc1C", "inhibition": "12.1%"}
{"smiles": "O=S(=O)(Nc1nccs1)c1ccc(Cl)cc1", "inhibition": "-5.71%"}
{"smiles": "Fc1ccc(CN2CCSCC2)cc1Br", "inhibition": "0.38%"}
{"smiles": "Cc1cc(C(C)(C)C)ccc1OCCN1CCCC1", "inhibition": "8.65%"}
{"smiles": "Cc1ccc(NC(=O)N2CCC(C(=O)NCc3ccc(F)cc3)CC2)cc1", "inhibition": "10.1%"}
{"smiles": "CC(C)(C)NC(=O)CSc1nnc(Cc2ccccc2)n1CC1CCCO1", "note": "(configuration not stated)", "inhibition": "2.88%"}
{"smiles": "O=C(CSc1nc2c(c(=O)n1-c1ccc(F)cc1)SCC2)NCC1CCCO1", "note": "(configuration not stated)", "inhibition": "15.6%"}
{"smiles": "CNC(=S)N/N=C(\\C)c1ccc2c(c1)OCO2", "inhibition": "6.47%"}
{"smiles": "CCCCc1nc(Cl)c(C#N)c2c1CSC(C)(C)C2", "inhibition": "0.12%"}
{"smiles": "Cc1ccc(-c2nc(CN3CCN(c4cnccn4)CC3)c(C)o2)o1", "inhibition": "5.52%"}
{"smiles": "Cc1cc(C(=O)COC(=O)c2nccnc2N)c(C)n1C", "inhibition": "6.62%"}
{"smiles": "CS(=O)(=O)N1CCC(C(=O)NCc2ccc3c(c2)OCO3)CC1", "inhibition": "21.2%"}
{"smiles": "O=C(COC(=O)c1cccs1)NC1CCCCC1", "inhibition": "4.47%"}
{"smiles": "CCCCCCC(=O)N/N=C(\\C)Cc1ccccc1", "inhibition": "-0.14%"}
{"smiles": "COc1ccc(-c2nc(CSCC(=O)N3CCN(C)CC3)c(C)o2)cc1OC", "inhibition": "1.38%"}
{"smiles": "O=C(O)COc1ccccc1/C=N/NC(=O)CSc1nnc(SCc2cccc3ccccc23)s1", "inhibition": "11.9%"}
{"smiles": "Cc1ccc(OCCCNCCO)c(Br)c1", "inhibition": "9.5%"}
{"smiles": "O=C(N/N=C/c1ccco1)c1cc(Br)ccc1OCc1ccccc1", "inhibition": "4.59%"}
{"smiles": "COc1cc(NS(=O)(=O)c2ccc(NC(=S)NC(=O)c3ccco3)cc2)nc(OC)n1", "inhibition": "16.3%"}
{"smiles": "COC(=O)CSC1=C(C#N)C(c2ccc(F)cc2)CC(=O)N1", "note": "(configuration not stated)", "inhibition": "-0.52%"}
{"smiles": "CCOc1cc(/C=N/O)ccc1OS(=O)(=O)c1ccc(C)cc1", "inhibition": "13.6%"}
{"smiles": "O=[N+]([O-])c1cccc(-c2ccc(/C=N/NC(=S)Nc3ccccc3)o2)c1", "inhibition": "2.03%"}
{"smiles": "Nc1ccc(Nc2nc(-c3cc4ccccc4oc3=O)cs2)cc1", "inhibition": "6.86%"}
{"smiles": "CCOC(=O)CSCc1nc(-c2ccc(Cl)cc2)oc1C", "inhibition": "-0.93%"}
{"smiles": "CC(C)c1nc(CNC(=O)CCc2nnc(-c3ccsc3)o2)cs1", "inhibition": "-9.81%"}
{"smiles": "Cc1ccccc1C(=O)N1CCN(c2ccc(NC(=O)c3cccnc3)cc2)CC1", "inhibition": "1.42%"}
{"smiles": "CC(C)N(Cc1nc(-c2ccccc2)no1)C(=O)C(Cl)(Cl)Cl", "inhibition": "1.11%"}
{"smiles": "Cc1cccc(N(CC(=O)NC2CCCC2)C(=O)CS(=O)CC(=O)Nc2ccc3c(c2)OCO3)c1C", "note": "(configuration not stated)", "inhibition": "6.68%"}
{"smiles": "C#CCN1C(=O)S/C(=C/c2cc(C)n(CC)c2C)C1=O", "inhibition": "9.33%"}
{"smiles": "CC(c1ccccc1)n1c(Cn2ncc3ccccc3c2=O)n[nH]c1=S", "note": "(configuration not stated)", "inhibition": "7.12%"}
{"smiles": "COc1cc(OC)c2c(-c3ccccc3)cc(=O)oc2c1C(CC(=O)N1CCN(c2ccccc2)CC1)c1ccc2c(c1)OCO2", "note": "(configuration not stated)", "inhibition": "5.15%"}
{"smiles": "C=CCn1c(=O)c2ccccc2n2c(SCC(=O)Nc3sc(C)c(CC)c3C(=O)OCC)nnc12", "inhibition": "1.54%"}
{"smiles": "CS(=O)(=O)N(CC(=O)Nc1ccccc1C(=O)N1CCCC1)c1ccc2c(c1)OCO2", "inhibition": "4.85%"}
{"smiles": "CS(=O)(=O)N(CC(=O)Nc1ccccc1C(=O)N1CCOCC1)c1ccc2c(c1)OCO2", "inhibition": "24.9% (active)"}
{"smiles": "CS(=O)(=O)N(CC(=O)Nc1ccccc1C(=O)N1CCOCC1)c1ccccc1", "inhibition": "-1.24%"}
{"smiles": "Cc1cc(C(=O)CSc2nnc(C3COc4ccccc4O3)n2C)c(C)n1-c1ccc(F)cc1", "note": "(configuration not stated)", "inhibition": "7.16%"}
{"smiles": "CCCOc1cccc(NC(=O)OC2CCN(C)CC2)c1", "inhibition": "-1.59%"}
{"smiles": "Cc1ccc(C(=O)Nc2ncc(Cc3ccc(F)cc3)s2)o1", "inhibition": "3.37%"}
{"smiles": "O=[N+]([O-])c1ccc(N/N=C\\c2cccnc2)nc1", "inhibition": "6.43%"}
{"smiles": "COc1ccc(C(=O)Nc2nc3nccc(-c4ccccc4)n3n2)cc1", "inhibition": "0.22%"}
{"smiles": "COC(=O)c1c(NC(=O)CSc2ccccc2N)sc(C)c1C", "inhibition": "2.47%"}
{"smiles": "CCOC(=O)c1c(NC(=O)CSc2ncnc3ccccc23)sc(C)c1C", "inhibition": "1.43%"}
{"smiles": "O=c1[nH]c(/C(=N\\O)c2ccccc2)no1", "inhibition": "10.2%"}
{"smiles": "Cc1nnc(SCc2ccc(Cl)cc2Cl)[nH]c1=O", "inhibition": "4.54%"}
{"smiles": "S=c1[nH]nc(-c2ccc(Br)cc2)n1Cc1ccco1", "inhibition": "3.64%"}
{"smiles": "Cn1cccc1Cc1nnc(SCC(=O)NC2CCCCC2)n1-c1ccc(F)cc1", "inhibition": "6.82%"}
{"smiles": "CCOc1ccccc1N1CSC2=C(C#N)C(c3c(OC)ccc4ccccc34)CC(=O)N2C1", "note": "(configuration not stated)", "inhibition": "18.2%"}
{"smiles": "COc1ccc2ccccc2c1C1CC(=O)N2CN(C)CSC2=C1C#N", "note": "(configuration not stated)", "inhibition": "16%"}
{"smiles": "COc1ccc2ccccc2c1C1CC(=O)N2CN(C3CCCCC3)CSC2=C1C#N", "note": "(configuration not stated)", "inhibition": "28% (active)"}
{"smiles": "CCOc1ccccc1NC(=O)c1ccc(S(=O)(=O)N(C)C)cc1", "inhibition": "-1.64%"}
{"smiles": "COCc1nnc(NS(=O)(=O)c2ccc([N+](=O)[O-])cc2)s1", "inhibition": "2.64%"}
